# Where “and” joins values, the source holds several entries; their conditions need not be identical. Equal values may be shown once. Inconclusive results are not listed. Entries that show only a call come without a potency. Calls of active or inactive are those of the source. Unless noted, calls follow the shape of the dose curve; as a rule, active = well fitted curve in the direction sought with a large enough effect; inconclusive = small, poorly fitted or top-dose-only effect, or another doubt; inactive = no such curve, though single readings can be large; an effect the other way counts as inactive or inconclusive.
# Assays:
# [1] = Cell Viability - LYMP2-020 (AID 986); conditions: series mostly up to 92.2 µM;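 also: cells exposed to compound for 24 h at 37 °C; nearly all actives have a fitted effect of over 55% in size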
# Summary of the method: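 Seed 2500 cells per well and incubate 5 hr at 37 C. Add compounds at a concentration series and incubate 24 hr at 37 C. Add CellTiter-Glo, wait 30 min at RT, read luminescence, and fit a Hill curve for AC50.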
# [2] = Cell Viability - LYMP2-022 (AID 987); conditions: LYMP2-022 lymphoblastoid cell viability; series mostly up to 92.2 µM; also: nearly all actives have a fitted effect of over 55% in size
# Summary of the method: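 Cells were seeded at 2500 per well, rested 5 hr at 37 C, and treated with titrated compounds for 24 hr at 37 C. Cellular ATP was then quantified by luciferase luminescence, and AC50 values were derived from Hill-modelled concentration-response curves.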
# [3] = Cell Viability - LYMP2-024 (AID 988); conditions: LYMP2-024 lymphoblastoid cell viability; series mostly up to 92.2 µM; also: nearly all actives have a fitted effect of over 60% in size
# Summary of the method: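 qHTS cytotoxicity, human lymphoblastoid line, complete medium; 24 h cpd treatment, 37 C; CellTiter-Glo ATP luminescence readout; tetraoctylammonium bromide positive control; AC50 via Hill fit.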
# [4] = Cell Viability - LYMP1-002 - Assay at 24 hr (AID 993); conditions: LYMP1-002 lymphoblastoid cells viability; series mostly up to 92.2 µM
# Summary of the method: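 Acute toxicity is measured as concentration-dependent loss of cellular ATP in a human lymphoblastoid line (Coriell LYMP1-002) after 24 h treatment in complete medium. ATP is quantified by luciferase luminescence and AC50 derived by Hill modelling.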
# [5] = Cell Viability - LYMP1-002 - Assay at 40 hr (AID 994); conditions: LYMP1-002 lymphoblastoid cell viability; series mostly up to 92.2 µM; also: nearly all actives have a fitted effect of over 60% in size
# Summary of the method: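 Cells are plated at 2500 per well and rested 5 hr at 37 C. Compounds are added and incubated 40 hr at 37 C. CellTiter-Glo reagent is added for 30 min at room temperature before luminescence is read.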
# [6] = qHTS Assay for Lipid Storage Modulators (AID 1519; calls by dose curve); conditions: Drosophila S3 cells, BODIPY lipid droplet/cell ratio, laser cytometry, cells loaded with oleic acid
# Summary of the method: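 Cells seeded at 5,000 per well were treated with compounds over a concentration series and loaded with oleic acid (400 uM, as added). Lipid droplet fluorescence (488 nm excitation, 500-530 nm channel) was read by laser-scanning cytometry and normalized to 20 uM Triacsin C.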
# [7] = molecular target: alpha-glucosidase (Oryza sativa, rice) (UniProt Q653V4); assay: Counterscreen for Glucocerebrosidase Inhibitors: qHTS Assay for Rice alpha-Glucosidase at pH 5.0 (AID 997); conditions: rice alpha-glucosidase enzyme activity; series mostly up to 76.9 µM
# Summary of the method: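 Endpoint fluorogenic assay at pH 5.0: compounds (0.7 nM to 77 uM) titrated against 4 nM rice enzyme and 400 uM 4-MU-alpha-glucoside for 20 min at room temperature; NaOH/glycine stop, read ex 365/em 440 nm, Hill-fitted AC50.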
# [8] = molecular target: DNA repair nuclease/redox regulator APEX1 (Homo sapiens) (UniProt P27695); assay: qHTS Validation Assay for Inhibitors of the Human Apurinic/apyrimidinic Endonuclease 1 (APE1) (AID 1705;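 also: TAMRA fluorescence gain over two minutes as APE1 cuts a quenched THF abasic duplex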); conditions: purified APE1 endonuclease activity, fluorescence, titration; series mostly up to 57.1 µM
# Summary of the method: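 Read-out: TAMRA fluorescence (525 nm ex, 598 nm em) from cleavage of a quenched THF abasic-site duplex, 50 nM final; activity taken as intensity change between third and first of three reads 60 s apart.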
# [9] = Counterscreen for APE1 Inhibitors: Fluorescent Dye Displacement Validation Assay (AID 1707); conditions: fluorescent dye displacement from DNA; series mostly up to 57.1 µM
# Summary of the method: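 Signal: ThO fluorescence (ex 480 nm/em 540 nm) on binding 50 nM dsDNA; displacement by test compound reduces it. Conditions: 250 nM dye, 50 mM Tris-HCl pH7.5, 2 mM MgCl2, 50mM NaCl, 0.01% Tween-20.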
# [10] = measured here: cell count channel max response
# [11] = measured here: lipid channel max response
# Chain of DNA repair nuclease/redox regulator APEX1 (Homo sapiens) (P27695 whole entry, looked up): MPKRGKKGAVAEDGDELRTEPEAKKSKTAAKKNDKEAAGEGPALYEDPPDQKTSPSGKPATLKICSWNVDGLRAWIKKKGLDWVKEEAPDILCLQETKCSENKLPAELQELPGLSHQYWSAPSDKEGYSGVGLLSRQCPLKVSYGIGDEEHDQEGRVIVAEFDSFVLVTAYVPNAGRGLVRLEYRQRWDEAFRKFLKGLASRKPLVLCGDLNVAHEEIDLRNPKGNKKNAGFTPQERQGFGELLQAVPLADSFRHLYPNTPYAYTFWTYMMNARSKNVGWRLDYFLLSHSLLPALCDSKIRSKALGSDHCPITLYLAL
structure (smiles),measurement,setting,value
Oc1cccc(O)c1,Potency,[1],inactive
same,Potency,[2],inactive
same,outcome,[3],inactive
same,Potency,[4],inactive
same,Potency,[5],inactive
same,"activity change, negative = inhibition",[6]; at 57.5 µM (top of the series),4.72% (inactive)
same,max response,[6]; [10],10.3%
same,max response,[6]; [11],16.6%
Cc1cc(N)c2ccccc2[n+]1CCCCCCCCCC[n+]1c(C)cc(N)c2ccccc21,outcome,[7],inactive
same,"activity change, negative = inhibition",[6]; at 57.5 µM (top of the series),-10.5% (inactive)
same,max response,[6]; [10],-7.09%
same,max response,[6]; [11],-16.4%
C[C@]12CC[C@@H]3c4ccc(O)cc4CC[C@H]3[C@@H]1CCC2=O,outcome,[7],inactive
same,Potency,[8],inactive
same,Potency,[9],inactive
NC(=O)c1ncn([C@@H]2O[C@H](CO)[C@@H](O)[C@H]2O)n1,Potency,[1],inactive
same,Potency,[2],inactive
same,outcome,[3],inactive
same,Potency,[4],inactive
same,Potency,[5],inactive
same,outcome,[7],inactive
same,Potency,[8],inactive
same,Potency,[9],inactive
Nc1cc(=O)[nH]c(N)n1,outcome,[7],inactive
same,"activity change, negative = inhibition",[6]; at 57.5 µM (top of the series),1.9% (inactive)
same,max response,[6]; [10],-3.41%
same,max response,[6]; [11],-1.88%
same,Potency,[8],inactive
same,Potency,[9],inactive
CSc1ccc2c(c1)C(N1CCN(C)CC1)Cc1ccccc1S2 (stereo unspecified),"activity change, negative = inhibition",[6]; at 57.5 µM (top of the series),1.28% (inactive) and 0.609% (inactive)
same,max response,[6]; [10],9.1% and -20.8%
same,max response,[6]; [11],12.4% and -19.6%
same,Potency,[8],inactive
same,Potency,[9],inactive
CNC(=O)Oc1ccc2c(c1)[C@]1(C)CCN(C)[C@@H]1N2C,Potency,[8],inactive
same,Potency,[9],inactive
[Cl][In]([Cl])[Cl],Potency,[1],inactive
same,Potency,[2],inactive
same,outcome,[3],inactive
same,Potency,[4],inactive
same,Potency,[5],inactive
CCCCCCCCCCCCOS(=O)(=O)O,Potency,[1],inactive
same,Potency,[2],inactive
same,outcome,[3],inactive
same,Potency,[4],inactive
same,Potency,[5],inactive
CC1(C)[C@@H]2CC[C@@]1(C)C(=O)C2,Potency,[1],inactive
same,Potency,[2],inactive
same,outcome,[3],inactive
same,Potency,[4],inactive
same,Potency,[5],inactive
same,"activity change, negative = inhibition",[6]; at 57.5 µM (top of the series),1.5% (inactive)
same,max response,[6]; [10],-8.09%
same,max response,[6]; [11],-6.29%
CC1=C(CC(=O)O)c2cc(F)ccc2/C1=C\c1ccc(S(C)=O)cc1 (stereo unspecified),outcome,[7],inactive
same,"activity change, negative = inhibition",[6]; at 25.7 µM (top of the series),-0.955% (inactive)
same,max response,[6]; [10],-8.73%
same,max response,[6]; [11],-7.15%
same,Potency,[8],inactive
same,Potency,[9],inactive
O=C1O[C@H]([C@@H](O)CO)C(O)=C1O,Potency,[1],inactive
same,Potency,[2],inactive
same,outcome,[3],inactive
same,Potency,[4],inactive
same,Potency,[5],inactive
CCCn1cnc2c1c(=O)n(CCCCC(C)=O)c(=O)n2C,outcome,[7],inactive
same,"activity change, negative = inhibition",[6]; at 57.5 µM (top of the series),0.49% (inactive)
same,max response,[6]; [10],51.1%
same,max response,[6]; [11],50.9%
same,Potency,[8],inactive
same,Potency,[9],inactive
C[C@]12C[C@H](O)[C@H]3[C@@H](CCC4=CC(=O)CC[C@@]43C)[C@@H]1CC[C@@H]2C(=O)CO,Potency,[1],inactive
same,Potency,[2],inactive
same,outcome,[3],inactive
same,Potency,[4],inactive
same,Potency,[5],inactive
same,outcome,[7],inactive
Cc1cc2nc3c(=O)[nH]c(=O)nc-3n(C[C@H](O)[C@H](O)[C@H](O)CO)c2cc1C,Potency,[1],inactive
same,Potency,[2],inactive
same,outcome,[3],inactive
same,Potency,[4],inactive
same,Potency,[5],inactive
NC(=O)N/N=C/c1ccc([N+](=O)[O-])o1,Potency,[1],inactive
same,Potency,[4],inactive
same,"activity change, negative = inhibition",[6]; at 57.5 µM (top of the series),-28.3% (inactive)
same,max response,[6]; [10],-6.33%
same,max response,[6]; [11],-28%
NC(N)=NCCC[C@H](N)C(=O)O,outcome,[7],inactive
same,"activity change, negative = inhibition",[6]; at 57.5 µM (top of the series),-0.95% (inactive)
same,max response,[6]; [10],-7.59%
same,max response,[6]; [11],-6.54%
same,Potency,[9],inactive
CN(C)CC[C@@H](c1ccc(Cl)cc1)c1ccccn1,"activity change, negative = inhibition",[6]; at 57.5 µM (top of the series),-0.0513% (inactive)
same,max response,[6]; [10],35.1%
same,max response,[6]; [11],34.2%
same,Potency,[8],inactive
same,Potency,[9],inactive
NC1CCN(c2cccc(Cl)n2)CC1,outcome,[7],inactive
same,"activity change, negative = inhibition",[6]; at 57.5 µM (top of the series),5.71% (inactive) and 0.974% (inactive)
same,max response,[6]; [10],-16.7% and 37.1%
same,max response,[6]; [11],-10.9% and 36.3%
same,Potency,[8],inactive
same,Potency,[9],inactive
C#CCN(C)Cc1ccccc1,outcome,[7],inactive
same,"activity change, negative = inhibition",[6]; at 25.7 µM (top of the series),-2.03% (inactive)
same,max response,[6]; [10],-10.9%
same,max response,[6]; [11],-13.8%
same,Potency,[8],inactive
same,Potency,[9],inactive
CC12CCC(CC1)C(C)(C)O2,Potency,[1],inactive
same,Potency,[2],inactive
same,outcome,[3],inactive
same,Potency,[4],inactive
same,Potency,[5],inactive
same,"activity change, negative = inhibition",[6]; at 57.5 µM (top of the series),2.95% (inactive)
same,max response,[6]; [10],-6.11%
same,max response,[6]; [11],-2.37%
CC1=C(/C=C/C(C)=C/C=C/C(C)=C/C(=O)O)C(C)(C)CCC1,"activity change, negative = inhibition",[6]; at 57.5 µM (top of the series),0.149% (inactive)
same,max response,[6]; [10],-9.37%
same,max response,[6]; [11],-7.9%
same,Potency,[8],inactive
same,Potency,[9],inactive
NCCNCCNCCNCCN,Potency,[1],inactive
same,Potency,[2],inactive
same,outcome,[3],inactive
same,Potency,[4],inactive
same,Potency,[5],inactive
CCCCOC(=O)c1ccc(O)cc1,Potency,[1],inactive
same,Potency,[2],inactive
same,outcome,[3],inactive
same,Potency,[4],inactive
same,Potency,[5],inactive
same,"activity change, negative = inhibition",[6]; at 25.7 µM (top of the series),-2.55% (inactive)
same,max response,[6]; [10],-1.21%
same,max response,[6]; [11],-4.1%
CC[C@H]1CN2CCc3cc(OC)c(OC)cc3[C@@H]2C[C@@H]1C[C@H]1NCCc2cc(OC)c(OC)cc21,Potency,[9],inactive

# Source: PubChem BioAssay (NCATS)
